# Hit rate of the full screen: of about 5,500 compounds, about 2,000 (36%) were called active. Not shown: some 18% with an inconclusive outcome. Some of the results follow. Values without a mark were called inactive. No stated cut-off is given here; in the data, active means normalized growth mostly below about 0.91 (no sharp cut-off); inconclusive means no clear call, values can overlap the other calls; inactive means mostly above about 0.92.
# Assay: chemical genetic growth profiling, strain panel (AID 1159580);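 further: tested at 20 µM; growth read once vehicle control cultures reached saturation at 30 °C; 1 = growth at the plate median or of vehicle wells; lower values mean less growth of the strain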
# Conditions: growth OD
smiles,measurement,setting,value
Nc1c2ccccc2nc2ccccc12,normalized growth,"S. cerevisiae deletion strains, locus YJR075W, strain HOC1, hits give low values",0.646 (active)
same,normalized growth,"S. cerevisiae deletion strains, locus YKL009W, strain mrt4, hits give low values",0.909
same,normalized growth,"S. cerevisiae deletion strains, locus YKL068W, hits give low values",0.988
same,normalized growth,"S. cerevisiae deletion strains, locus YKL085W, strain MDH1 (second series), hits give low values",0.872 (active)
same,normalized growth,"S. cerevisiae deletion strains, locus YKL085W, strain MDH1, hits give low values",0.872 (active)
same,normalized growth,"S. cerevisiae deletion strains, locus YKL160W, strain elf1, hits give low values",0.562 (active)
same,normalized growth,"S. cerevisiae deletion strains, locus YKL190W, strain CNB1, hits give low values",0.64 (active)
same,normalized growth,"S. cerevisiae deletion strains, locus YKR001C, strain vps1, hits give low values",0.481 (active)
same,normalized growth,"S. cerevisiae deletion strains, locus YKR026C, strain gcn3, hits give low values",0.968
same,normalized growth,"S. cerevisiae deletion strains, locus YKR091W, strain srl3, hits give low values",0.925 (active)
same,normalized growth,"S. cerevisiae deletion strains, locus YLL001W, strain dnm1, hits give low values",0.476 (active)
same,normalized growth,"S. cerevisiae deletion strains, locus YLL026W, hits give low values",0.555 (active)
same,normalized growth,"S. cerevisiae deletion strains, locus YLL041C, strain sdh2, hits give low values",0.784 (active)
same,normalized growth,"S. cerevisiae deletion strains, locus YLR027C, strain aat2, hits give low values",0.453 (active)
same,normalized growth,"S. cerevisiae deletion strains, locus YLR039C, strain RIC1, hits give low values",0.99
same,normalized growth,"S. cerevisiae deletion strains, locus YLR058C, strain SHM2, hits give low values",0.613 (active)
same,normalized growth,"S. cerevisiae deletion strains, locus YLR102C, strain apc9, hits give low values",0.823 (active)
same,normalized growth,"S. cerevisiae deletion strains, locus YLR113W, strain HOG1, hits give low values",0.979
same,normalized growth,"S. cerevisiae deletion strains, locus YLR221C, strain rsa3, hits give low values",0.516 (active)
same,normalized growth,"S. cerevisiae deletion strains, locus YLR258W, strain gsy2, hits give low values",0.53 (active)
same,normalized growth,"S. cerevisiae deletion strains, locus YLR262C, strain YPT6 (second series), hits give low values",0.843 (active)
same,normalized growth,"S. cerevisiae deletion strains, locus YLR262C, strain YPT6, hits give low values",0.915
same,normalized growth,"S. cerevisiae deletion strains, locus YLR268W, strain sec22, hits give low values",0.515 (active)
same,normalized growth,"S. cerevisiae deletion strains, locus YLR320W, strain mms22, hits give low values",0.565 (active)
same,normalized growth,"S. cerevisiae deletion strains, locus YLR330W, strain CHS5, hits give low values",0.886 (active)
same,normalized growth,"S. cerevisiae deletion strains, locus YLR342W, strain FKS1 (second series), hits give low values",0.713 (active)
same,normalized growth,"S. cerevisiae deletion strains, locus YLR342W, strain FKS1, hits give low values",0.792 (active)
same,normalized growth,"S. cerevisiae deletion strains, locus YLR357W, strain rsc2, hits give low values",1.2 [resistant] (active)
same,normalized growth,"S. cerevisiae deletion strains, locus YLR370C, strain arc18, hits give low values",0.7 (active)
same,normalized growth,"S. cerevisiae deletion strains, locus YLR371W, strain rom2, hits give low values",0.948
same,normalized growth,"S. cerevisiae deletion strains, locus YLR384C, strain iki3, hits give low values",0.853 (active)
same,normalized growth,"S. cerevisiae deletion strains, locus YLR418C, strain cdc73, hits give low values",0.689 (active)
same,normalized growth,"S. cerevisiae deletion strains, locus YML016C, strain PPZ1, hits give low values",0.847 (active)
same,normalized growth,"S. cerevisiae deletion strains, locus YML032C, strain rad52, hits give low values",0.314 (active)
same,normalized growth,"S. cerevisiae deletion strains, locus YML120C, strain ndi1, hits give low values",0.582 (active)
same,normalized growth,"S. cerevisiae deletion strains, locus YML124C, strain tub3, hits give low values",0.743 (active)
same,normalized growth,"S. cerevisiae deletion strains, locus YMR058W, strain fet3, hits give low values",0.639 (active)
same,normalized growth,"S. cerevisiae deletion strains, locus YMR078C, strain ctf18, hits give low values",0.763 (active)
same,normalized growth,"S. cerevisiae deletion strains, locus YMR125W, strain sto1, hits give low values",0.919
same,normalized growth,"S. cerevisiae deletion strains, locus YMR129W, hits give low values",0.693 (active)
same,normalized growth,"S. cerevisiae deletion strains, locus YMR205C, strain PFK2, hits give low values",0.634 (active)
same,normalized growth,"S. cerevisiae deletion strains, locus YMR223W, strain ubp8, hits give low values",0.557 (active)
same,normalized growth,"S. cerevisiae deletion strains, locus YMR231W, strain pep5, hits give low values",0.985
same,normalized growth,"S. cerevisiae deletion strains, locus YMR263W, strain SAP30, hits give low values",0.767 (active)
same,normalized growth,"S. cerevisiae deletion strains, locus YMR307W, strain GAS1, hits give low values",1.13
same,normalized growth,"S. cerevisiae deletion strains, locus YNL067W, strain RPL9B, hits give low values",0.606 (active)
same,normalized growth,"S. cerevisiae deletion strains, locus YNL071W, strain lat1, hits give low values",0.977
same,normalized growth,"S. cerevisiae deletion strains, locus YNL128W, strain TEP1, hits give low values",0.733 (active)
same,normalized growth,"S. cerevisiae deletion strains, locus YNL153C, strain GIM3, hits give low values",0.713 (active)
same,normalized growth,"S. cerevisiae deletion strains, locus YNL183C, strain NPR1, hits give low values",0.771 (active)
same,normalized growth,"S. cerevisiae deletion strains, locus YNL209W, strain ssb2, hits give low values",0.663 (active)
same,normalized growth,"S. cerevisiae deletion strains, locus YNL233W, strain BNI4, hits give low values",0.74 (active)
same,normalized growth,"S. cerevisiae deletion strains, locus YNL248C, strain rpa49, hits give low values",0.445 (active)
same,normalized growth,"S. cerevisiae deletion strains, locus YNL250W, strain rad50, hits give low values",0.78 (active)
same,normalized growth,"S. cerevisiae deletion strains, locus YNL271C, strain bni1, hits give low values",0.87 (active)
same,normalized growth,"S. cerevisiae deletion strains, locus YNL298W, strain CLA4, hits give low values",0.847 (active)
same,normalized growth,"S. cerevisiae deletion strains, locus YNL307C, strain MCK1, hits give low values",0.715 (active)
same,normalized growth,"S. cerevisiae deletion strains, locus YNL322C, strain KRE1 (second series), hits give low values",0.981
same,normalized growth,"S. cerevisiae deletion strains, locus YNL322C, strain KRE1, hits give low values",0.698 (active)
same,normalized growth,"S. cerevisiae deletion strains, locus YNR049C, strain mso1, hits give low values",0.672 (active)
same,normalized growth,"S. cerevisiae deletion strains, locus YNR052C, strain pop2, hits give low values",0.778 (active)
same,normalized growth,"S. cerevisiae deletion strains, locus YOL006C, strain TOP1, hits give low values",0.67
same,normalized growth,"S. cerevisiae deletion strains, locus YOL012C, strain htz1",2.35 [resistant] (active)
same,normalized growth,"S. cerevisiae deletion strains, locus YOL147C, strain pex11, hits give low values",0.661 (active)
same,normalized growth,"S. cerevisiae deletion strains, locus YOR001W, strain rrp6, hits give low values",0.309 (active)
same,normalized growth,"S. cerevisiae deletion strains, locus YOR061W, strain CKA2, hits give low values",0.824 (active)
same,normalized growth,"S. cerevisiae deletion strains, locus YOR069W, strain VPS5, hits give low values",0.811 (active)
same,normalized growth,"S. cerevisiae deletion strains, locus YOR070C, strain gyp1, hits give low values",0.625 (active)
same,normalized growth,"S. cerevisiae deletion strains, locus YOR080W, strain dia2, hits give low values",0.783 (active)
same,normalized growth,"S. cerevisiae deletion strains, locus YOR083W, strain WHI5, hits give low values",0.501 (active)
same,normalized growth,"S. cerevisiae deletion strains, locus YOR106W, strain vam3, hits give low values",0.445 (active)
same,normalized growth,"S. cerevisiae deletion strains, locus YOR136W, strain idh2, hits give low values",0.805 (active)
same,normalized growth,"S. cerevisiae deletion strains, locus YOR144C, strain elg1, hits give low values",0.752 (active)
same,normalized growth,"S. cerevisiae deletion strains, locus YOR184W, strain ser1, hits give low values",0.41 (active)
same,normalized growth,"S. cerevisiae deletion strains, locus YOR231W, strain MKK1, hits give low values",0.67 (active)
same,normalized growth,"S. cerevisiae deletion strains, locus YOR265W, strain rbl2, hits give low values",0.706 (active)
same,normalized growth,"S. cerevisiae deletion strains, locus YOR270C, strain vph1, hits give low values",0.599 (active)
same,normalized growth,"S. cerevisiae deletion strains, locus YOR290C, strain snf2, hits give low values",0.371 (active)
same,normalized growth,"S. cerevisiae deletion strains, locus YOR316C, strain cot1, hits give low values",0.808 (active)
same,normalized growth,"S. cerevisiae deletion strains, locus YPL051W, strain arl3, hits give low values",0.696 (active)
same,normalized growth,"S. cerevisiae deletion strains, locus YPL055C, strain LGE1, hits give low values",0.659 (active)
same,normalized growth,"S. cerevisiae deletion strains, locus YPL078C, strain atp4, hits give low values",0.674 (active)
same,normalized growth,"S. cerevisiae deletion strains, locus YPL106C, strain sse1, hits give low values",0.781 (active)
same,normalized growth,"S. cerevisiae deletion strains, locus YPL240C, strain hsp82, hits give low values",0.8 (active)
same,normalized growth,"S. cerevisiae deletion strains, locus YPL241C, strain CIN2, hits give low values",0.837 (active)
same,normalized growth,"S. cerevisiae deletion strains, locus YPL256C, strain CLN2, hits give low values",0.778 (active)
same,normalized growth,"S. cerevisiae deletion strains, locus YPR119W, strain clb2, hits give low values",0.862 (active)
same,normalized growth,"S. cerevisiae deletion strains, locus YPR141C, strain kar3, hits give low values",1.02
same,normalized growth,"S. cerevisiae deletion strains, locus YPR163C, strain tif3, hits give low values",0.974
same,normalized growth,"S. cerevisiae deletion strains, locus YPR167C, strain met16, hits give low values",0.758 (active)
same,normalized growth,"S. cerevisiae deletion strains, strain wtn01, hits give low values",0.42 (active)
same,normalized growth,"S. cerevisiae strains, strain wild type, hits give low values",0.601 (active)

# From PubChem BioAssay AID1159580 (chemical genetic matrix, 2015)
